Shiga toxin inh: Shiga toxin inhibition; Vero cells, Shiga toxin protein synthesis inhibition reporter; inhibition, % at 38.7 µM; 290,000 compounds, 9.2% hits; in the data active = inhibition mostly above about 28%, no sharp cut-off; inactive = mostly below about 43%; also: 0% is about no effect
Pf growth 48h: inhibits P. falciparum growth in the first generation, 48 h; P. falciparum luciferase growth in erythrocytes, 48 h; AID 504832; Potency, µM (titrated, usually from 28.7 µM), inactives show at the highest dose activity change, negative = inhibition, hits mostly inhibitors; 310,000 compounds, 5.9% hits; also: potency is read from the fitted curve at half-maximal effect; % is scaled to controls: 0 for no effect and ±100 for the full control effect
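Parasite viability was followed by luminescence of a genomically integrated firefly luciferase. Cultures held 0.1% parasitemia at 2% hematocrit (final), incubated under 5% CO2 at 37 C.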
CHX counter: affects cycloheximide protein synthesis inhibition readout, counter-screen. AID 2314. 300,000 compounds, 12% hits. max response, %. cell reporter, cycloheximide protein synthesis inhibition counterscreen; in the data active = max response mostly above about 13%, no sharp cut-off; inactive = mostly below about 14%; also: read at 38.3 µM for the half of the compounds with a filed dose; 0% is about no effect
Pf growth 96h: inhibits malaria parasite growth, 96 h. P. falciparum luciferase reporter growth, 96 h. Potency, µM (series often up to 28.7 µM), for inactives: top-dose activity change, negative = inhibition, actives largely listed as inhibitors. 320,000 compounds, 6.9% hits; also: potency is read from the fitted curve at half-maximal effect; % is scaled to controls: 0 for no effect and ±100 for the full control effect
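Parasite growth measured via integrated firefly luciferase reporter in P. falciparum. Infected erythrocytes at 2% hematocrit, 0.05% parasitemia final were treated 96 hours at 37 C under 5% CO2, and luminescence was read.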
Numbers without * were called inactive; i = inactive; ? = inconclusive; . = no result given; + = active, no number; [ ] = another dose, or the depositor's remark. Rows were chosen to be rich in hits. Some 21% of all compounds tested hit in one or more screens of this group. Unless noted, calls follow the shape of the dose curve; as a rule, active = well fitted inhibition curve with a large enough effect; inconclusive = small, poorly fitted or top-dose-only effect, or another doubt; inactive = no such curve, though single readings can be large or run the other way.

SMILES | Shiga toxin inh | Pf growth 48h | CHX counter | Pf growth 96h
Cc1coc2c(C)c3oc(=O)c(CCC(=O)N[C@@H](C)C(=O)N[C@@H](Cc4ccccc4)C(=O)O)c(C)c3cc12 | -3.8 | 37.5% | 1.2 | ?
O=C1CSC(c2ccc([N+](=O)[O-])cc2)N1c1ccccc1 (stereo not drawn) | 2.0 | . | -4.5 | ?
COc1cccc2[nH]c3c(N4CCCC(C)C4)ncnc3c12 (stereo not drawn) | 39.8 | ? | 18.9 | ?
CCN(CC)C(=O)c1ccc(COc2ccccc2Br)o1 | 37.6 | 0.1% | 16.7 | .
CCCCCC(=O)Nc1cccc(C2=NOC3(C2)C[C@H](C(N)=O)N(C(=O)c2ccccc2C(=O)c2ccccc2)C3)c1 (stereo partly drawn) | 1.6 | 9.28µM* | -2.2 | ?
CCN(C(=O)CSc1nnc(Cn2nnc3ccccc32)o1)c1nc(C)cs1 | -4.2 | -2.4% | -3.9 | 9.28µM*
Cc1ccc(Oc2cc(C)nc(-c3ccccc3O)n2)cc1 | 32.7 | 18.6% | 36.6* | ?
Cc1ccc(C)c(S(=O)(=O)N2CCN(C(C(=O)Nc3ccc(F)cc3)c3ccccc3)CC2)c1 (stereo not drawn) | -2.6 | 13.1µM* | 4.7 | 54.3%
COc1cc(OC)cc(C(=O)NNC(=O)c2ccc(S(=O)(=O)N(C)c3ccccc3OC)cc2)c1 | -2.2 | -81.7% | -0.5 | 0.0828µM*
CCN(CC(=O)Nc1ccc(Br)cc1)CC(=O)Nc1cc(C)on1 | . | -0.1% | . | 6.7%
Cc1ccc(Nc2cc(C)nc(-c3ccccc3)n2)cc1 | 91.0* | 174.2% | 41.9* | 7.4%
Cc1ccc2c(C)c(C(=O)N(C)Cc3nccn3C)oc2c1C | -7.1 | 19.0% | -1.7 | -18.0%
O=C(O)c1ccc(C(=O)O)c(C(=O)c2ccc(NC(=O)c3ccccc3)cc2)c1 | -4.7 | 3.5% | -2.0 | 0.0%
Cc1ccccc1-n1nc2c(c1NC(=O)c1ccc3c(c1)OCO3)CS(=O)(=O)C2 | -12.3 | -0.1% | -3.2 | -10.9%
CC1(C)CC(Cc2nc(=S)[nH][nH]2)C(=O)O1 (stereo not drawn) | 20.1 | 2.4% | -1.9 | -0.4%
Cc1ccc(CN2C(=O)C(CC(C)C)Nc3ncnc(N4CCN(c5ccccn5)CC4)c32)cc1 (stereo not drawn) | . | 9.28µM* | . | ?
CCN(CC(=O)Nc1cc(Cl)ccc1C)C(=O)COc1cccc2c1OC(C)(C)C2 | -14.9 | ? | -1.7 | -11.6%
Cc1cccc(S(=O)(=O)Nc2cccc(-c3ccc(N4CCCCC4)nn3)c2)c1 | 73.4* | . | 58.8* | .
CSc1ccccc1C(=O)Nc1ccc(C)c(C)c1 | 90.6* | 88.1% | 42.2* | .
CCOC(=O)C(CC)/C(C)=N\NC(=O)c1ccccc1O (stereo not drawn) | 33.5* | -18.1% | 18.3* | 31.2%
CCOc1ccccc1NC(=O)c1cnc2n(c1=O)CCS2 | 34.9 | 7.4% | 4.5 | ?
Cc1cc(C)c2c(c1)N[C@H](c1cccs1)[C@@H]1CCO[C@H]21 | -10.9 | 22.3% | -4.2 | -0.7%
CCOC(=O)C1CCC(CNCc2ccc(Cl)cc2)CC1 (stereo not drawn) | -7.3 | -11.8% | -1.5 | 52.2%
COc1ccc(/C=N/N2CCN(c3ccc(Cl)cc3)CC2)cc1 | . | 74.2% | -2.5 | 63.4%
COc1ccc(C(=O)c2sc3nc(-c4ccccc4)ccc3c2N)cc1 | 26.6 | -12.4% | 2.4 | -20.4%
SMILES | Shiga toxin inh | Pf growth 48h | CHX counter | Pf growth 96h
CSCCC(N=C1NS(=O)(=O)c2ccccc21)C(=O)N1CCCC(C(N)=O)C1 (stereo not drawn) | . | 7.8% | . | 17.8%
O=C1COc2cc(S(=O)(=O)NCc3ccco3)c(Cl)cc2N1 | . | ? | . | -4.9%
O=C(O)c1cccc(NC(=O)c2ccc(S(=O)(=O)c3ccccc3)cc2)c1 | -6.7 | 46.4% | -2.0 | 11.7µM*
Cc1ccc(NC(=O)Nc2cc(C)on2)cc1 | 75.3* | 390.1% | 47.5* | ?
COc1ccc(CSc2nnc(-c3ccncc3)n2C)cc1F | 69.7* | ? | 17.2 | -23.7%
CCOc1cccc(C(=O)NC(=S)Nc2ccc(N3CCCC3)cc2)c1 | -9.7 | ? | 1.3 | ?
CCN(c1ccccc1)S(=O)(=O)c1cc(C(=O)NCc2ccco2)ccc1C | . | 11.7µM* | . | 13.1µM*
Cc1cc(C(=O)N/N=C/c2ccc3c(c2)OCO3)c(C)o1 | 54.8* | 80.8% | 42.3* | 43.4%
O=c1c2ccccc2nc2oc3ccccc3n12 | 84.5* | 97.9% | 42.2* | 13.1µM*
CN1C2C=C3C(C#N)=C(N)C(C#N)(C#N)C(c4ccc(Br)cc4)C3C1CC2 (stereo not drawn) | -5.0 | 9.28µM* | -4.3 | 8.28µM*
COc1ccccc1/C=C/C(=O)NCC(=O)N=Nc1c(O)[nH]c2ccccc12 | 7.2 | -6.0% | -3.7 | 41.9%
COC(=O)c1cc(-c2ccc(OC)cc2)n[nH]1 | 103.4* | 17.7% | 27.5* | -16.5%
COc1ccccc1N=NC1=C(O)CC(C)(C)CC1=O | + | 19.3% | 22.8* | -0.8%
COc1ccccc1NC(=O)CSc1nccn1Cc1ccccc1 | 8.7 | ? | 8.2 | 1.0%
CCc1cccc(CC)c1NC(=O)C1SC(=Nc2ccccc2C)C(c2nc3ccccc3s2)=C1N (stereo not drawn) | -4.0 | . | -5.3 | 7.38µM*
O=C(O/N=C\c1ccc(N2CCOCC2)c([N+](=O)[O-])c1)c1ccccc1Cl | 10.3 | 18.4% | 5.8 | 173.1%
O=C(CCC1CCCN(C(=O)COc2ccccc2)C1)N1CCN(c2ccccn2)CC1 (stereo not drawn) | -9.6 | 10.4µM* | -0.2 | 0.5%
O=C(N1CCOCC1)C(F)(F)C(F)(F)C(F)(F)C(F)(F)C(=O)N1CCOCC1 | -14.1 | 15.7% | -2.8 | 11.7µM*
Cc1nnc(Sc2cc(C(=O)NCc3ccco3)c3ccccc3n2)s1 | 59.9 | ? | 35.4* | .
COc1ccc(CCNC(=O)C(=O)NCc2cccs2)cc1OC | -7.6 | ? | -2.7 | 7.1%
COC(=O)c1cccc(-n2cnnn2)c1 | -3.4 | 8.2% | -2.6 | 4.1%
CC(C)C(=O)NNC(=O)c1csc(-c2cccs2)n1 | 15.1 | 0.0% | 3.3 | -10.1%
C/C(=N\Nc1cccc2cccnc12)c1ccccn1 | 29.8 | i | 31.7 | i
O=C(Nc1ccccc1)C1(c2ccccc2)CC1(Cl)Cl (stereo not drawn) | 20.5 | 3.7µM* | 6.8 | 1.65µM*
Cc1ccccc1NC(=O)c1cc(S(=O)(=O)N2CCOCC2)ccc1F | -9.4 | -1.8% | -2.2 | -0.8%
COCCn1c(SCC(=O)c2ccccc2)nc2c(c1=O)SCC2 | -25.4 | -11.3% | -2.2 | 25.7%
CC(=O)Nc1nonc1NC(=O)CSC1=NCCS1 | 1.0 | -4.4% | 12.3 | 0.1%
COc1ccc(CCn2c(SCC(=O)Nc3cc(C)on3)nc3ccsc3c2=O)cc1OC | 6.8 | 8.28µM* | 7.2 | .

Source: PubChem BioAssay (National Center for Advancing Translational Sciences (NCATS))
